Results taken from PubChem BioAssay (NCI).
About 83,000 compounds went through this panel and 20% of them were active in at least one assay; those are over-represented in the sample as a whole.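 In brief: 96-well plates, 48 h treatment, single concentration, percent growth endpoint.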 Unmarked numbers belong to inactive results. Active and inactive are the calls of the source. The calls were made as follows: active = growth percent below 10; inactive = the rest.

Columns and labels:
Test in all cases: NCI-60 one-dose screen, 48 h (100 = growth as untreated, 0 = no growth, -100 = all killed)
Conditions in all cases: 10 µM unless noted
[1] = test system: DU-145 prostate
[2] = test system: K-562 leukemia
[3] = test system: MALME-3M melanoma
[4] = test system: MDA-MB-231 breast
[5] = test system: RXF 393 renal
[6] = test system: SF-268 CNS
[7] = test system: SF-295 CNS
[8] = test system: SF-539 CNS
[9] = test system: UACC-257 melanoma
[10] = test system: M14 melanoma
[11] = test system: HCT-15 colon
[12] = test system: HT29 colon
[13] = test system: SNB-75 CNS
[14] = test system: SNB-19 CNS
[15] = test system: U251 CNS
[16] = test system: PC-3 prostate
[17] = test system: SK-MEL-5 melanoma
[18] = test system: UACC-62 melanoma
[19] = test system: LOX IMVI melanoma
[20] = test system: SK-MEL-28 melanoma

SMILES	growth [1]	growth [2]	growth [3]	growth [4]	growth [5]	growth [6] [%]	growth [7]	growth [8]	growth [9]	growth [10]	growth [11]	growth [12]	growth [13]	growth [14] [%]	growth [15]	growth [16] [%]	growth [17]	growth [18]	growth [19]	growth [20]
COc1cc(CCC[P+](c2ccccc2)(c2ccccc2)c2ccccc2)c(OC)c2c1OCO2	28.5%	14.4%	3.07% (active)	-0.787% (active)	64.3%	13	66.9%	46.9%	5.75% (active)	17.4%	93.1%	47.2%	3.69% (active)	15.2	11.5%	14.4	-48.9% (active)	0.576% (active)	29.6%	32.1%
CCCCN(C)N=Nc1ccc(C(N)=O)cc1	113%	116%	111%	106%	150%	108	101%	107%	105%	102%	114%	107%	97.3%	105	108%	103	108%	98.7%	107%	104%
C#C[C@]1(O)CC[C@H]2[C@@H]3CC=C4c5sc(Nc6ccccc6)nc5CC[C@]4(C)[C@H]3CC[C@@]21C	16.2%	9.63% (active)	25.8%	27.7%	-53.1% (active)	24.3	-56.4% (active)	-51.1% (active)	30.4%	2.55% (active)	-28.1% (active)	6.31% (active)	-22.2% (active)	49.4	13.8%	10.4	14.2%	19.6%	-6.23% (active)	-19.9% (active)
NCCCNc1nc2ccccc2c2c(=O)c3cccc(F)c3sc12	12.6%	-28.2% (active)	80%	6.07% (active)	52.4%	45.9	72.8%	44.2%	93.5%	10%	9.25% (active)	-14.1% (active)	42.7%	44	28.5%	48.5	72.9%	75.9%	-96.8% (active)	85.1%
O=c1c2cc(F)ccc2sc2c(N3CCNCC3)nc3ccccc3c12	-31.5% (active)	-38.2% (active)	84.8%	-29.1% (active)	58.1%	55.1	92.1%	29.8%	92.1%	-52.7% (active)	-40.7% (active)	-37.7% (active)	70.2%	65.3	-24.2% (active)	48.7	76.8%	59.5%	-99.1% (active)	57.7%
CCOC(=O)CC1C(COC(=O)NC)OC(n2cnc3c(NC(=O)Nc4ccccc4)ncnc32)C1O[Si](C)(C)C(C)(C)C (stereo not given)	58.7%	28.7%	53.5%	71.7%	35%	59.9	66.1%	33.4%	59.2%	57.1%	52.2%	8.8% (active)	45.4%	99.1	52%	32.4	23.5%	65.1%	48.6%	71.9%
CCN(CC)S(=O)(=O)c1ccc(NC(=O)CSc2nnc(C)n2-c2ccccc2)cc1	120%	88.5%	132%	108%	110%	97.7	115%	101%	95.4%	116%	113%	111%	98.5%	102	104%	95.2	105%	92.8%	102%	108%
Cc1ccc(/C=N\NC(=O)c2[nH]c3ccc(F)cc3c2-c2ccccc2)cc1	-2.21% (active)	16.9%	15.6%	36.5%	47.6%	38.9	-6.59% (active)	21.4%	59.7%	24.1%	24.1%	2.07% (active)	13.7%	45.9	12.4%	15	-17.1% (active)	44.9%	26.5%	71.5%
NCCOc1ncccc1/C=C1\c2ccccc2-c2ccc(C(F)F)cc21	13.1%	16.5%	61.6%	35.3%	61.5%	54.3	53.7%	49.3%	102%	64.5%	28.8%	48.9%	53.2%	40.4	35.9%	50.9	58.2%	68.2%	12.3%	82%
O=C(/C=C/c1cccc2ccccc12)c1ccc(NC(=O)c2ccccc2CN2C(=O)c3ccccc3C2=O)cc1	42.7%	20.2%	79.6%	58.4%	91.5%	75.4	96.4%	90.2%	88%	72.8%	54.2%	41.7%	61.2%	76.7	64.5%	74	87.9%	69.3%	60.9%	96.7%
Cc1nn(-c2ccccc2)c(-n2ccnc2)c1/C=N/Nc1nc(-c2ccc(Cl)c(Cl)c2)cs1	2.44% (active)	18.7%	22.5%	6.68% (active)	-1.62% (active)	41.8	57.7%	59.3%	62.7%	45.1%	23.8%	17.1%	-2.39% (active)	46	53.1%	28.8	26.5%	71.4%	20.1%	58.1%
COc1cc(-c2nc3sccn3c2-c2ccnc(NCCCNS(=O)(=O)c3ccc(F)cc3)n2)ccc1F	76.1%	38.2%	75.1%	86.1%	71.6%	74.2	57.1%	95.6%	77.8%	53.6%	44.8%	61%	59.9%	96.3	91.4%	46.8	40.7%	29.7%	48.3%	73.9%
Cc1cccc2c3c(sc12)C(c1ccc(Cl)cc1)C(C#N)=C(N)O3 (stereo not given)	17.6%	5.28% (active)	61.9%	26.1%	-7.02% (active)	44.8	1.66% (active)	-14.5% (active)	69.5%	9.67% (active)	10.3%	6.24% (active)	4.24% (active)	27.6	27.2%	16.2	27.1%	17.6%	18.4%	58.6%
COc1cc(Nc2cn[nH]c2-c2ccc(Cl)cc2)cc(OC)c1OC	108%	36.4%	38.1%	49.4%	51.5%	77	66.4%	43.4%	71.3%	8.84% (active)	35.9%	15%	-9.76% (active)	56	35.3%	56.4	39.1%	23.2%	41.6%	46.2%
CNCCCNc1nc2ccccc2c2c(=O)c3cc(OC)ccc3sc12	65.4%	-20.3% (active)	99.4%	20%	63.7%	77.4	94.7%	66.4%	99.1%	29.9%	57.5%	4.95% (active)	72.6%	79.3	48.3%	68.8	91.6%	99.3%	-38.1% (active)	103%
COc1ccc(-c2[nH]ncc2-c2cc3c(c(OC)c2)OCC(=O)N3)cc1	14.8%	12.6%	57.3%	7.86% (active)	-35.1% (active)	54	9.29% (active)	-23.9% (active)	59.8%	11.6%	23.7%	37.2%	-20.2% (active)	24.7	11.3%	17.6	11.9%	25.3%	41.7%	57.6%
